This is one part of a sample in which hits are shown more often than they occur.
PNC assembly inh: High Content Assay for Compounds that inhibit the Assembly of the Perinucleolar Compartment; PC3M PTB-GFP, PNC prevalence imaging, 16 h; stronger effect = lower value; activity change (PNC), negative = inhibition, % at 10 µM; 140,000 tested, 3.1% active; AID 2417, 2010;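 active means readout at or below -70, meaning at least 70% loss of cells showing the perinucleolar compartment, a nuclear body marking cancer cells; inconclusive means readout between -30 and a set limit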
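PC3M cells stably expressing PTB-GFP, 750–1000 cells/well, treated 16 h at 37 °C with compound (23 nl of library stock), in duplicate. After paraformaldehyde fixation and Hoechst stain, imaged at 20x; PNC prevalence scored by image analysis.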
HTT ATP protect: qHTS Multiplex Assay to Identify Dual Action Probes in a Cell Model of Huntington: Cytoprotection (ATP) | PC12 HTT-Q103 induced, cytoprotection, ATP luminescence, 40 h | Potency, µM (titrated, usually from 56.4 µM), most hits filed as activators | 230,000 tested, 0.14% active; further: nearly all actives have a fitted effect of over 45% in size
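ATP quantification (ATPlite) reports survival of PC12 cells in which tebufenozide, 100 nM final, switches on Htt exon 1 with 103 glutamines linked to GFP; compounds are titrated.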
HttQ103 aggreg: qHTS Multiplex Assay to Identify Dual Action Probes in a Cell Model of Huntington: Aggregate Formation (GFP) | Potency, µM (top dose mostly 46.1 µM), most hits filed as inhibitors | 220,000 tested, 1.1% active | PC12 HttQ103-GFP aggregates, Acumen cytometry, 40 h; further: nearly all actives have a fitted effect of over 60% in size
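Ecdysone-promoter PC12 model expressing HTT exon 1 Q103 fused to GFP, induced by tebufenozide at 100 nM final. Compounds titrated; aggregates sized 1–25 µm scored on a 488 nm laser cytometer.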
A number is an active result; ! = a repeat was not active; [ ] = another dose, or the depositor's remark. Unless noted, the call rests on the fitted dose curve; in most records, active means well fitted curve in the direction sought with a large enough effect; inconclusive means small, poorly fitted or top-dose-only effect, or another doubt; inactive means no such curve, though single readings can be large; an effect the other way counts as inactive or inconclusive.

What do the screens show for `CCNc1ncc2nc(-c3ccc(OC)cc3)c(=O)n(C[C@H]3CCCO3)c2n1`?
HTT ATP protect: inactive

What do the screens show for `CCN(CC)C(=O)c1ccc(Cn2cc([N+](=O)[O-])cn2)o1`?
HTT ATP protect: inactive[10 µM]; HttQ103 aggreg: inactive[9.22 µM]

What do the screens show for `O=C(CSc1nc2ccccc2c(=O)n1NC(=O)c1ccccc1)c1ccc(Cl)cc1`?
PNC assembly inh: inactive; HTT ATP protect: inactive; HttQ103 aggreg: inactive

How did CC(=O)Nc1ccc(/C=N/NC(=O)c2cc3ccccc3nc2C)cc1 do in these assays?
PNC assembly inh: inconclusive; HttQ103 aggreg: inactive

Results for O=C(COc1ccccc1Cl)Nc1cnn(Cc2ccccc2)c1 ?
PNC assembly inh: -94.0; HTT ATP protect: inactive; HttQ103 aggreg: inactive

What do the screens show for `CCOC(=O)c1c(C)c(C(=O)NC(C)COC)c(C)n1C` (configuration not stated)?
PNC assembly inh: inconclusive; HTT ATP protect: inactive[10 µM]; HttQ103 aggreg: inactive

How did CCCCNS(=O)(=O)c1ccc2nc(SCC(=O)Nc3ccccc3Cl)[nH]c2c1 do in these assays?
PNC assembly inh: inactive; HTT ATP protect: inactive[10 µM]; HttQ103 aggreg: inactive

Results for O=S(=O)(c1cccc2cnccc12)N1CCCNCC1 ?
PNC assembly inh: inactive; HTT ATP protect: inconclusive; HttQ103 aggreg: 13µM!

Results for CCOc1cc(C(=O)Nc2ccc3c(c2)OCO3)ccc1OCCOc1ccccc1Cl ?
PNC assembly inh: -87; HTT ATP protect: inactive; HttQ103 aggreg: inactive

How did COC(=O)Cc1cc(=O)[nH]c(/N=C(\N)Nc2ccc(C(C)C)cc2)n1 do in these assays?
HTT ATP protect: inactive[10 µM]; HttQ103 aggreg: inactive[9.22 µM]

What do the screens show for `Cc1[nH]c(=S)c(C#N)c(-c2ccccc2)c1C(=O)Nc1ccccc1`?
HTT ATP protect: inactive[10 µM]; HttQ103 aggreg: inactive[9.22 µM]

What do the screens show for `COc1cccc(NC(=O)CSc2nc3c(c(-c4ccco4)c2C#N)CCCC3)c1`?
PNC assembly inh: inactive; HTT ATP protect: inconclusive; HttQ103 aggreg: inactive

Results for CCN1CCN(C(=O)/C=C/c2ccc3c(c2)OCO3)CC1 ?
HTT ATP protect: inactive[10 µM]; HttQ103 aggreg: inactive[9.22 µM]

What do the screens show for `COc1ccccc1C(=O)/C=C/c1ccc(N2CCCCC2)c([N+](=O)[O-])c1`?
PNC assembly inh: inconclusive; HTT ATP protect: inactive[10 µM]; HttQ103 aggreg: inconclusive

What do the screens show for `Nc1c(S(=O)(=O)c2cccs2)c2nc3ccccc3nc2n1Cc1cccs1`?
PNC assembly inh: inactive; HTT ATP protect: inactive; HttQ103 aggreg: inactive

How did Cn1cc(CN2CCCC(C(=O)c3ccc(-c4ccccc4)c(F)c3)C2)cn1 (configuration not stated) do in these assays?
HTT ATP protect: inactive; HttQ103 aggreg: inactive

How did COc1cccc(NC(=O)Nc2cccs2)c1 do in these assays?
PNC assembly inh: inactive; HTT ATP protect: inactive[10 µM]; HttQ103 aggreg: inconclusive

How did O=C(N/N=C/c1ccccc1O)C1(O)c2ccccc2-c2ccccc21 do in these assays?
PNC assembly inh: inactive; HTT ATP protect: inactive[1.9 µM]; HttQ103 aggreg: 10µM

Results for COCc1cc(C)nc(OCC(=O)N/N=C/c2ccccc2O)c1C#N ?
HTT ATP protect: inactive; HttQ103 aggreg: 11.2µM

What do the screens show for `O=c1[nH][nH]cc1C=Nc1cc(Cl)ccc1O`?
HTT ATP protect: 14µM; HttQ103 aggreg: inactive

How did COC(=O)CCS(=O)(=O)c1cc(Cl)ccc1Cl do in these assays?
PNC assembly inh: -138; HTT ATP protect: inactive; HttQ103 aggreg: inactive[9.22 µM]

What do the screens show for `Cc1ccc(Cl)cc1N1CCN(C(=O)C2CCN(c3nnc(-n4cccc4)s3)CC2)CC1`?
PNC assembly inh: inconclusive; HTT ATP protect: inactive; HttQ103 aggreg: inactive

Results for CCOc1ccccc1NC(=O)c1cccc(NC(=O)c2ccco2)c1 ?
PNC assembly inh: -86.0; HTT ATP protect: inactive[10 µM]; HttQ103 aggreg: inactive

Results for Cc1cccc(Sc2c([N+](=O)[O-])ncn2C)c1 ?
PNC assembly inh: inactive; HTT ATP protect: inactive; HttQ103 aggreg: inactive

How did CN1CCCC1CCNS(=O)(=O)c1ccc(Br)cc1 (configuration not stated) do in these assays?
PNC assembly inh: -109; HTT ATP protect: inactive[10 µM]; HttQ103 aggreg: inactive

Results for CCCOc1ccc(C(=O)NNC(=S)NC(=O)c2cc(-c3ccccc3)nc3ccccc23)cc1 ?
PNC assembly inh: inactive; HTT ATP protect: inactive; HttQ103 aggreg: 7.08µM

How did Cc1ccc(CSCc2nnc(SCC(=O)N3CCN(c4ccccc4)CC3)n2C)cc1 do in these assays?
PNC assembly inh: inactive; HTT ATP protect: inactive; HttQ103 aggreg: inconclusive

What do the screens show for `COc1ccc(/C=N/NC(=O)C(C)n2cnc3ccccc3c2=O)cc1` (configuration not stated)?
PNC assembly inh: -119; HTT ATP protect: inactive[10 µM]; HttQ103 aggreg: inactive

Results for Cc1cccc(/C=N/NC(=O)C2CCCNC2=O)c1 (configuration not stated) ?
PNC assembly inh: -85; HttQ103 aggreg: inactive

Results for N#CC1=C(N)Oc2n[nH]c(-c3ccccc3)c2C12C(=O)Nc1ccccc12 (configuration not stated) ?
PNC assembly inh: inactive; HTT ATP protect: inactive[10 µM]; HttQ103 aggreg: inactive

Results for COc1cc(NC(=O)CN(C)Cc2cccc(F)c2)c(C)cc1[N+](=O)[O-] ?
HttQ103 aggreg: inactive

How did O=S(=O)(c1ccc(S(=O)(=O)N(Cc2ccco2)Cc2ccccc2Cl)cc1)N1CCCC1 do in these assays?
PNC assembly inh: inactive; HTT ATP protect: inactive[10 µM]; HttQ103 aggreg: inactive

Results for CCCCn1c(=NC(=O)c2ccco2)c(C(=O)OCC)cc2c(=O)n3cccc(C)c3nc21 ?
HTT ATP protect: inactive[10 µM]; HttQ103 aggreg: inactive[9.22 µM]

How did O=C1c2ccccc2NC2(CCCCC2)N1N=C1CCCCC1 do in these assays?
PNC assembly inh: inactive; HTT ATP protect: inactive[0.074 µM]; HttQ103 aggreg: inactive

How did CCCNC(=O)C(Cc1ccccc1)NS(=O)(=O)c1ccc2c(c1)CCC(=O)N2 (configuration not stated) do in these assays?
PNC assembly inh: inactive; HTT ATP protect: inactive; HttQ103 aggreg: inactive

What do the screens show for `Cc1onc(-c2ccccc2Cl)c1C(=O)Nc1sc2c(c1C#N)CCC2`?
PNC assembly inh: inactive; HTT ATP protect: inactive[10 µM]; HttQ103 aggreg: 11µM

What do the screens show for `O=C(O)CCCCn1c(SCC(=O)Nc2ccccc2C(F)(F)F)nc2ccsc2c1=O`?
PNC assembly inh: -113; HttQ103 aggreg: inactive

What do the screens show for `Cc1ccccc1CCN(C(=O)CN1C(=O)c2ccccc2S1(=O)=O)C(C(=O)NCC1CCCO1)c1ccncc1` (configuration not stated)?
PNC assembly inh: inactive; HTT ATP protect: inactive[10 µM]; HttQ103 aggreg: 15.8µM

How did COc1ccc(C(=O)Cn2nnc(-c3ccccc3NC(=O)C(F)(F)F)n2)cc1 do in these assays?
PNC assembly inh: inactive; HTT ATP protect: inactive; HttQ103 aggreg: inactive

What do the screens show for `O=C1C(=O)c2ccc(-c3ccccc3)cc2-c2ccccc21`?
PNC assembly inh: -105; HTT ATP protect: inactive[10 µM]; HttQ103 aggreg: 4.5µM

How did CC1=C(C)/C(=N\OS(=O)(=O)c2ccccc2)C=CC1=O do in these assays?
PNC assembly inh: inactive; HTT ATP protect: inactive; HttQ103 aggreg: inconclusive

Results for C=CCNS(=O)(=O)c1ccc2c(c1)n(C)c(=O)n2C ?
HTT ATP protect: inactive; HttQ103 aggreg: inactive

How did CCCCNC(=O)Nc1ccccc1C(=O)NCc1ccco1 do in these assays?
PNC assembly inh: inactive; HTT ATP protect: inactive; HttQ103 aggreg: inactive

Results for COc1cc(CN2CC(=O)N(c3ccc(C)cc3)C2=S)cc(OC)c1OC ?
PNC assembly inh: inconclusive; HTT ATP protect: inactive[10 µM]; HttQ103 aggreg: inactive
